PubChem BioAssay (Tox21)
Results filed as inconclusive are left out. Entries that show only a call come without a potency. Values without a mark were called inactive. Activity calls are given as the source filed them. Unless noted, calls come from the whole dose curve; as a rule, active = well fitted curve in the direction sought with a large enough effect in the repeat runs; inconclusive = weak or mixed curves; inactive = no such curve, though single readings can be large; an effect the other way counts as inactive or inconclusive. Positions of bridges follow the written chain, without caps; N, C: chain ends. Non-standard residues stand in square brackets, D forms with d. Residues, ends and D or L forms follow the SMILES beside them. hArg = N=C(N)NCCCC[C@H](N)C(=O)O; Mpa = O=C(O)CCS

Assays:
[1] = target: Retinoic acid receptor RXR-alpha (Homo sapiens) (UniProt P19793); assay: qHTS assay to identify small molecule agonists of the RXR signaling pathway (AID 1159527; calls by dose curve; note: nearly all actives have a fitted effect of over 35% in size)
Chain of Retinoic acid receptor RXR-alpha (Homo sapiens) (P19793 whole entry, looked up): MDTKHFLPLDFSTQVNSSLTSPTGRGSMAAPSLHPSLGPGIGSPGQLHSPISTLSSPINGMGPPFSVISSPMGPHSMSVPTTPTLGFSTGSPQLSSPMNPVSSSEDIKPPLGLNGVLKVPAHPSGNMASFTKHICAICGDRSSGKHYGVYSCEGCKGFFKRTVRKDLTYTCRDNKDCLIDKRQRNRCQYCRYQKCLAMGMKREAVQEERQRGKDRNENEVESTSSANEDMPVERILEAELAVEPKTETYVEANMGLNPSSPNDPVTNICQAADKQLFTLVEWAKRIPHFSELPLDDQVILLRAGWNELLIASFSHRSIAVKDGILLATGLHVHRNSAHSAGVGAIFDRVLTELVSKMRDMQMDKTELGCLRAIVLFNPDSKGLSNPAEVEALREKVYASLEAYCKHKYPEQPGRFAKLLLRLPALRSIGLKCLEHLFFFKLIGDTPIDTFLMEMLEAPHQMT
In short: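 Agonist mode; 9-cis retinoic acid positive control. HEK 293T UAS-bla reporter cells, 2% charcoal-stripped FBS, 16 hr compound exposure at 37 C/5% CO2. LiveBLAzer B/G FRET substrate 2 hr RT; ex 405, em 460/530 nm.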

[2] = qHTS assay to identify small molecule agonists of the RXR signaling pathway - cell viability counter screen (AID 1159529); note: series mostly up to about 77 µM; nearly all actives have a fitted effect of over 50% in size
In short: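 Luminescence from CellTiter-Glo (30 min, RT) measured viability in the same wells as the beta-lactamase reporter readout. Cells: GeneBLAzer RXR-alpha HEK 293T, 2% charcoal-stripped FBS. Compound exposure 16 hr, 37 C.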

[3] = qHTS assay to identify small molecule antagonists of the retinoid acid receptor (RAR) signaling pathway - cell viability counter screen (AID 1159551); note: nearly all actives have a fitted effect of over 35% in size
In short: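 C3RL4 cells were seeded overnight at 37 C, then treated with compounds plus 1 uM (final) retinol for 6 h at 37 C. Viability was read as ATP by CellTiter-Glo luminescence after 30 min at room temperature.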

[4] = qHTS assay to identify small molecule antagonists of the retinoic acid receptor (RAR) signaling pathway (AID 1159552; note: nearly all actives have a fitted effect of over 50% in size)
In short: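 Luminescence from a RARE luciferase reporter in C3RL4 cells served as read-out. Cells received compounds together with 1 uM final retinol and incubated 6 hr at 37 C before detection reagent was added for 30 min at room temperature.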

[5] = qHTS assay to identify small molecule agonists of the retinoic acid receptor (RAR) signaling pathway (AID 1159553); note: potency is the fitted concentration of half-maximal effect
In short: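 C3RL4 cells carrying a RARE luciferase reporter were plated overnight at 37 C, then exposed to compounds in DMSO for 6 hr at 37 C and 5% CO2. Luminescence was read 30 min after luciferase reagent addition at room temperature.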

[6] = qHTS assay to identify small molecule antagonists of the estrogen related receptor (ERR) signaling pathway from Tox21 library - cell viability counter screen (AID 1224834); note: nearly all actives have a fitted effect of over 30% in size
In short: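 ERR reporter cells were plated 6 h before compound addition, then exposed to test compounds in DMSO for 17.5 h at 37 C. Viability was read as CellTiter-Fluor fluorescence after a 30-minute incubation at 37 C.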

[7] = target: Luciferin 4-monooxygenase (Photinus pyralis) (UniProt P08659); assay: qHTS assay to identify small molecule inhibitors of firefly luciferase (AID 1224835); note: nearly all actives have a fitted effect of over 25% in size; note: potency is the fitted concentration of half-maximal effect
Chain of Luciferin 4-monooxygenase (Photinus pyralis) (P08659 whole entry, looked up): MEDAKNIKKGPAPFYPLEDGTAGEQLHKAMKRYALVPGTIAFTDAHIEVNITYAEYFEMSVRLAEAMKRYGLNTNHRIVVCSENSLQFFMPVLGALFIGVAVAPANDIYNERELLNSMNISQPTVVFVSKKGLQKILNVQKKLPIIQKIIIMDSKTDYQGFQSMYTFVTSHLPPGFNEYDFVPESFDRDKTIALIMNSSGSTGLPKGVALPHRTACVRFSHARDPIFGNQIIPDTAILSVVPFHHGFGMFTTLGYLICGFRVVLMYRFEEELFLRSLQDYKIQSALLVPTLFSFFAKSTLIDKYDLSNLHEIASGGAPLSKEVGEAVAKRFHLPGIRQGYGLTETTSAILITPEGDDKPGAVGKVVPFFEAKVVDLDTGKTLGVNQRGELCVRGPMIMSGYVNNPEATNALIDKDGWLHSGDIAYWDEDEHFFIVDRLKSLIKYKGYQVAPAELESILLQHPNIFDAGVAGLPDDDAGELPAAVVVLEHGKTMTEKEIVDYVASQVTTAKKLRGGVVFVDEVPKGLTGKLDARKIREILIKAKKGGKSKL
In short: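 Quantitative HTS format; KM concentrations of both substrates. Purified P. pyralis FLuc activity quantified from luminescence images.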

[8] = qHTS assay to identify small molecule agonists of the constitutive androstane receptor (CAR) signaling pathway - cell viability counter screen (AID 1224836); note: series mostly up to about 92 µM; nearly all actives have a fitted effect of over 45% in size
In short: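 Viability read-out: CellTiter-Fluor fluorescence after 23 h compound exposure at 37 C/5% CO2 in double-stable HepG2-CYP2B6-hCAR cells, with PK11195 present at 0.75 uM final; compounds tested in 15-point titration.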

[9] = qHTS assay to identify small molecule antagonists of the constitutive androstane receptor (CAR) signaling pathway - cell viability counter screen (AID 1224837); note: series mostly up to about 92 µM; nearly all actives have a fitted effect of over 45% in size
In short: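 HepG2 cells stably expressing hCAR and a CYP2B6-2.2kb reporter were plated and pre-incubated 4 hr at 37 C/5% CO2, then given compounds at 15 concentrations plus 50 nM CITCO (final). After 23 hr, viability was read by CellTiter-Fluor fluorescence.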

[10] = target: Nuclear receptor subfamily 1 group I member 3 (Homo sapiens) (UniProt Q14994); assay: qHTS assay to identify small molecule antagonists of the constitutive androstane receptor (CAR) signaling pathway (AID 1224838); note: nearly all actives have a fitted effect of over 40% in size
Chain of Nuclear receptor subfamily 1 group I member 3 (Homo sapiens) (Q14994 whole entry, looked up): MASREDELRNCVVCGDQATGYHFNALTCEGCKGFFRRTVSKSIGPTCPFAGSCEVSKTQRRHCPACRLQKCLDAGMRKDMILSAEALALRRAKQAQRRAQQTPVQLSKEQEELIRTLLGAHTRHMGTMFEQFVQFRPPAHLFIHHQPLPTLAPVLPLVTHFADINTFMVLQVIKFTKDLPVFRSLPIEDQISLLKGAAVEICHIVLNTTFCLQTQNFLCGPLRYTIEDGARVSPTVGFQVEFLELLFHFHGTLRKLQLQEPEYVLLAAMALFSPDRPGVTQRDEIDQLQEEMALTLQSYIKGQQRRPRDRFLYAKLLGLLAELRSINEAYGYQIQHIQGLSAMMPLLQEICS
In short: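 HepG2 cells stably co-transfected with hCAR and a CYP2B6-2.2kb luciferase reporter were seeded 4 h before compound addition at 15 concentrations. Cells were stimulated with 50 nM CITCO (final) for 24 h at 37 C; luciferase luminescence was then read.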

[11] = target: Nuclear receptor subfamily 1 group I member 3 (Homo sapiens) (UniProt Q14994); assay: qHTS assay to identify small molecule agonists of the constitutive androstane receptor (CAR) signaling pathway (AID 1224839); note: nearly all actives have a fitted effect of over 15% in size; note: potency is the fitted concentration of half-maximal effect;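 for activation: HepG2 cells stably carrying human CAR and a CYP2B6 luciferase reporter; series mostly up to about 92 µM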
In short: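 Luminescence read-out (ONE-Glo, 30 min, room temperature) from double-stable HepG2-CYP2B6-hCAR cells exposed 24 h to 15-point compound series in presence of 0.75 uM PK11195 final.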

[12] = qHTS assay to identify small molecule antagonists of the estrogen related receptor signaling pathway with the pleiotropic PPARgamma coactivator (PGC) from Tox21 10K library - cell viability counter screen (AID 1224840; active = well fitted cell-killing curve with a large enough effect in the repeat runs, not every such curve was filed as active; note: nearly all actives have a fitted effect of over 40% in size)
In short: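 PGC/ERR cells were seeded at 2,000 cells/well and left 6 hours at 37 C/5% CO2 before pin-tool addition of compounds in DMSO. After 17.5 hours at 37 C, CellTiter-Fluor was added and fluorescence read 30 minutes later.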

[13] = target: Thyrotropin receptor (Homo sapiens) (UniProt P16473); assay: qHTS assay to identify small molecule agonists of the thyroid stimulating hormone receptor (TSHR) signaling pathway (AID 1224843; calls by dose curve; note: nearly all actives have a fitted effect of over 45% in size)
Chain of Thyrotropin receptor (Homo sapiens) (P16473 whole entry, looked up): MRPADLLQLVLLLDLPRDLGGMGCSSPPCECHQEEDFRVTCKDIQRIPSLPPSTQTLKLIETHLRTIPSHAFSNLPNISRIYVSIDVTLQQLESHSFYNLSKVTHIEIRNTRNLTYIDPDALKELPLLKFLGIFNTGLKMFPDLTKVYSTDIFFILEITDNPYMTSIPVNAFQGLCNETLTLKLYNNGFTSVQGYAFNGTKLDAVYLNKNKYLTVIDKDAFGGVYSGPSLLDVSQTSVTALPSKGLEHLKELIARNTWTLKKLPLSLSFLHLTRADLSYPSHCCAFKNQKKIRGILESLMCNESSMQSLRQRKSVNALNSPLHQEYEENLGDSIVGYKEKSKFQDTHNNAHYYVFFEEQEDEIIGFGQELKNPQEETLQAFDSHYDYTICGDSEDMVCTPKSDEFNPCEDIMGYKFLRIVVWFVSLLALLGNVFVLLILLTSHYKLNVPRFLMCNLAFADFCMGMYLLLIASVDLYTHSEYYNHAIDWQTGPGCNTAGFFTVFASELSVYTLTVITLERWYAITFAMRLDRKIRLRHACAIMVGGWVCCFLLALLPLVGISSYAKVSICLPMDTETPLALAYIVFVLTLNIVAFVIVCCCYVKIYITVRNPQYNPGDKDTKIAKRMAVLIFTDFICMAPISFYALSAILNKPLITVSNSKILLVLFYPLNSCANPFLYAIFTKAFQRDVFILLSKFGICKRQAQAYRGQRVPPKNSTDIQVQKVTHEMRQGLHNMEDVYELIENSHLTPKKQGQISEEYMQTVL
In short: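 Cell line HEK293 with TSHR; density 800/well. Exposure 30 min RT. Readout HTRF cAMP (cAMP-d2/anti-cAMP-cryptate), 1 h RT before reading.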

[14] = qHTS assay to identify small molecule agonists of the hypoxia (HIF-1) signaling pathway (AID 1224846; active = well fitted activation curve with a large enough effect in the signal ratio in the repeat runs, not every such curve was filed as active; the % refers to the signal ratio)
In short: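 HRE-bla ME-180 cells (beta-lactamase reporter under hypoxia response element) were plated at 2,000 cells/well in medium with 0.5% dialyzed FBS, rested 5 hrs, then given compounds in DMSO for 17 hrs at 37C, 5% CO2. Reporter induction was read with CCF4-AM FRET substrate.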

[15] = qHTS assay to identify small molecule agonists of H2AX - cell viability counter screen (AID 1224847; calls by dose curve; note: top concentration of the series differs between compounds; nearly all actives have a fitted effect of over 30% in size)
In short: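 CHO-K1 wt, 1000 cells/well, o/n 37C; cpds 15 conc, 3 h 37C, 0.76% DMSO; CellTiter-Glo, 30 min RT, luminescence.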

[16] = qHTS assay to identify small molecule agonists of the hypoxia (HIF-1) signaling pathway - cell viability counter screen (AID 1224844; calls by dose curve; note: nearly all actives have a fitted effect of over 50% in size)
In short: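 HRE-bla ME-180 cells in medium with 0.5% dialyzed FBS were preincubated 5 hrs at 37C, exposed to compounds for 17 hrs, then viability was read as CellTiter-Glo luminescence after 30 min at room temperature, in the reporter wells.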

[17] = qHTS assay to identify small molecule agonists of H2AX (AID 1224845; active = well fitted activation curve with a large enough effect in the signal ratio in the repeat runs, not every such curve was filed as active; the % refers to the signal ratio)
In short: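 Wild-type CHO-K1 cells plated overnight, then exposed 3 hr at 37C to compounds at 15 concentrations (0.76% DMSO). Lysed, then HTRF anti-pH2AX(S139)-cryptate/anti-H2AX-d2 detection after 24 hr at room temperature; emissions 665 and 620 nm.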

SMILES | Potency [1] | outcome [2] | outcome [3] | outcome [4] | Potency [5] | outcome [6] | Potency [7] | outcome [8] | outcome [9] | Potency [10] | Potency [11] | outcome [12] | outcome [13] | outcome [14] | outcome [15] | outcome [16] | outcome [17]
Cc1ccc2c(c1)C(=O)c1ccccc1C2=O | inactive | inactive | inactive | inactive | 4.31 µM (active) | inactive | 14.1 µM (active) | inactive | inactive | inactive | 27.2 µM (active) | inactive | inactive | inactive | inactive |  | 
CCOCCOCC | inactive | inactive | inactive | inactive | inactive | inactive | inactive | inactive | inactive | inactive | inactive | inactive |  | inactive | inactive | inactive | inactive
CC(C)=CCC/C(C)=C/COC=O | inactive | inactive | inactive | inactive | inactive | inactive | inactive | inactive | inactive | inactive | inactive | inactive | inactive | inactive | inactive |  | inactive
Cc1ccc(C(=O)O)cc1[N+](=O)[O-] | inactive | inactive | inactive | inactive | inactive | inactive | inactive | inactive | inactive | inactive | inactive | inactive |  | inactive | inactive | inactive | inactive
CN(C)C(C)(C)CO | inactive | inactive | inactive | inactive | inactive | inactive | inactive | inactive | inactive | inactive | inactive | inactive | inactive | inactive | inactive | inactive | inactive
NC(=O)[C@@H]1CSSCCC(=O)N[C@@H](CCCCN=C(N)N)C(=O)NCC(=O)N[C@@H](CC(=O)O)C(=O)N[C@@H](Cc2c[nH]c3ccccc23)C(=O)N2CCC[C@H]2C(=O)N1 ([Mpa][hArg]GDWPC-NH2; disulfide 1-7) | inactive | inactive | inactive | inactive | inactive | inactive | inactive | inactive | inactive | inactive | inactive | inactive | inactive | inactive | inactive |  | 
CCCCCC(C)O (stereo not drawn) | inactive | inactive | inactive | inactive | inactive | inactive | inactive | inactive | inactive | inactive | inactive | inactive |  | inactive | inactive | inactive | inactive
CCC/C=C(\C=O)CC | inactive | inactive | inactive | inactive | inactive | inactive | inactive | inactive | inactive | inactive | inactive | inactive | inactive | inactive | inactive | inactive | inactive
